Assay outcomes: PubChem, National Center for Advancing Translational Sciences (NCATS)
Only some compounds are listed: those with a hit (about 2.4% of all), similar ones and a draw of the others.
BRCT inh red: inhibitors of human BRCA1 BRCT-phosphoprotein interaction (red fluorophore); BRCT-phosphopeptide binding, red fluorescence polarization; 0.03% of 75,000 active; Potency, µM (highest dose often 76.9 µM), inactives show at the highest dose activity change, negative = inhibition, actives largely listed as inhibitors; note: % is set by controls: 0 for no effect and ±100 for the full control effect
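Rhodamine-labelled pBACH1 10-mer (100 nM) bound to BRCT domain (100 nM) at pH 7.3; compounds incubated 12 min room temperature, polarization read. Free peptide defines full inhibition; unlabelled decapeptide titrated as control.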
ALOX15 inhib: blocks human 15-lipoxygenase activity; P16050; purified 15hLO-1, xylenol orange hydroperoxide absorbance; Potency, µM (top dose mostly 57.1 µM), for the others: top-dose activity change, negative = inhibition, actives largely listed as inhibitors; 1.4% of 74,000 active; note: potency is the fitted concentration of half-maximal effect; % is set by controls: 0 for no effect and ±100 for the full control effect; nearly all actives have a fitted effect of over 55% in size
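Purified human 15hLO-1 (40 nM final) in 25 mM Hepes pH 7.5, 0.01% Triton X-100 was preincubated with compound 15 min at room temperature, then reacted 6 min with 50 uM arachidonic acid; hydroperoxide detected by Fe-XO, 573/405 nm absorbance ratio.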
TsaE inh: inhibitors of E. coli YjeE (TsaE). AID 605. P0AF67. Potency, µM. 0.05% of 71,000 active. purified YjeE enzyme, qHTS inhibition assay
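Fluorescence polarization of a BODIPY Texas Red–ADP probe (2 uM) bound to purified YjeE (10 uM) was read after 15 min room-temperature incubation with compounds. Loss of polarization marks inhibitors; ADP serves as titrated control.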
ERK AVP inh: inhibitors of vasopressin-stimulated ERK signaling pathway | HEK293-V1b, vasopressin-stimulated pERK AlphaScreen | Potency, µM (highest dose often 57.5 µM), inactives show at the top dose activity, negative = inhibition, most hits filed as inhibitors | 0.99% of 72,000 active; note: potency is the fitted concentration of half-maximal effect; % is set by controls: 0 for no effect and ±100 for the full control effect; nearly all actives have a fitted effect of over 55% in size
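HEK293 cells stably expressing V1b receptor, seeded overnight in 1% FBS, were treated with compounds for 30 min at 37C, then stimulated 5 min with 25 nM vasopressin; phospho-ERK read by AlphaScreen SureFire after lysis.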
BRCT PPI green: blocks human BRCA1 BRCT binding to phosphopeptide, green readout; BRCA1 BRCT-phosphopeptide binding, green fluorescence polarization; Potency, µM (titrated, usually from 76.9 µM), without a hit: at the highest dose activity change, negative = inhibition, most hits filed as inhibitors; 0.05% of 75,000 active;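 note: potency is the fitted concentration of half-maximal effect; plate controls were peptide without protein for full effect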
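Compounds were incubated for 12 min at room temperature with a complex of 100 nM fluorescein-tagged pBACH1 decapeptide and 250 nM His-tagged BRCT protein. Buffer was phosphate pH 7.3 with EDTA, DTT and Tween 20. Disruption of binding lowers the polarization signal.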
Pol III holo inh: inhibitors of bacterial DNA polymerase III holoenzyme; reconstituted DNA polymerase III holoenzyme replication, biochemical; Potency, µM (titrated, usually from 57.1 µM), inactives show top-dose activity change, negative = inhibition; 0.25% of 71,000 active; note: potency is the fitted concentration of half-maximal effect; % is set by controls: 0 for no effect and ±100 for the full control effect
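Reconstituted *E. coli* holoenzyme (0.35 nM Pol III, 1 nM beta, 154 nM SSB, 2 nM primase) was preincubated with compound for 15 min at RT. Synthesis on 1.4 nM ssM13Gori ran 35 min, then was stopped with PicoGreen/EDTA and read as dsDNA fluorescence.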
Active calls of the source: *; i = inactive; ? = inconclusive; . = no result given; [ ] = remark or other dose. Calls come from the whole dose curve; as a rule, active = well fitted curve in the direction sought with a large enough effect; inconclusive = small, poorly fitted or top-dose-only effect, or another doubt; inactive = no such curve, though single readings can be large; an effect the other way counts as inactive or inconclusive.

SMILES	BRCT inh red	ALOX15 inhib	TsaE inh	ERK AVP inh	BRCT PPI green	Pol III holo inh
COc1ccc(CNc2cc(-c3cccnc3)ncn2)c(OC)c1	0%	2%	i	-23%	-1%	-2%
COc1cccc2c1C(=O)c1c(O)c3c(c(O)c1C2=O)C[C@](O)(C(=O)CO)C[C@H]3O[C@@H]1C[C@H](N)[C@H](O)[C@H](C)O1	?	12%[25.6 µM]	i	-16%[25.7 µM]	12%[34.4 µM]	0.79µM*
O=C(COC(=O)c1ccccc1)NCc1ccco1	-3%	-26%	i	0%	0%	-6%
COc1ccc(NC(=O)c2cnc(C)cn2)cc1-n1cnnn1	-2%	-2%	i	40µM*	-1%	0%
O=C(c1ccncc1)N1CCC2(CCCN(c3ccccc3)C2)CC1	0%	2%	i	1%	9%	-3%
CN(Cc1ccco1)c1nc(-c2ccoc2)nc2ccccc12	0%	13µM*	i	-16%	0%	-4%
Cc1cnc(CNc2ncnc3ccc(-c4ccccc4Cl)cc23)cn1	1%	4%	i	20µM*	2%	5%
C=CCn1c(SCc2nc3ccccc3nc2C)nnc1-c1ccoc1C	-2%	-8%	i	-14%	1%	-1%
O=C(CSc1ccccc1Cl)c1ccco1	0%	-23%	i	10%	0%	-2%
CCc1ccc2[nH]c(=O)c(CN(CCCN3CCOCC3)C(=O)Nc3ccc(F)cc3)cc2c1	-2%	16µM*	i	?	9%	-3%
N#Cc1c(N)oc(-c2ccco2)c1-c1ccco1	-4%	25µM*	i	-1%	-6%	-10%
C[C@H](CCC(=O)O)[C@H]1CC[C@@H]2[C@@H]3CC[C@H]4C[C@@H](O)CC[C@@]4(C)[C@@H]3C[C@H](O)[C@@]21C	-1%[15.4 µM]	10%[11.4 µM]	i	4%[11.5 µM]	-1%[15.4 µM]	-13%[11.4 µM]
OC[C@@H]1O[C@@H](n2cnc3c(NC4CCCCC4)ncnc32)[C@@H](O)[C@H]1O	-1%	-6%	i	-27%	-2%	0%
Cn1c(NC(=O)c2ccccc2C(F)(F)F)cc(=O)n(C)c1=O	-2%	8%	i	.	-1%	-5%
O=C(Nc1ccc(Cl)cc1C(=O)O)c1ccc2c(c1)C(=O)N(Cc1ccco1)C2=O	-1%	?	i	4%	-4%	32µM*
Cc1cc2cc(CNC(=O)c3cccs3)ccc2n1C	-10%	16µM*	i	13%	-2%	-10%
NC1(C(=O)NC2(C(=O)O)CCCC2)CCCC1	-1%[15.4 µM]	4%[11.4 µM]	i	-3%[11.5 µM]	0%[15.4 µM]	-1%[11.4 µM]
Nc1ccccc1S[C@@H](C[N+](=O)[O-])c1ccc2c(c1)OCO2	0%[15.4 µM]	2.5µM*	i	?	1%[15.4 µM]	-12%[11.4 µM]
Cc1ccc(C)n1NC(=O)c1cccs1	1%	16µM*	i	-27%	0%	-1%
O=C(CSc1nnc(Cn2c(=O)sc3ccccc32)n1-c1ccccc1)Nc1nccs1	1%	1%	i	-17%	0%	-3%
Cc1cccc2cc(COC(=O)COc3ccccc3)c(=O)[nH]c12	0%	-1%	i	11%	-4%	3%
COCCNc1ccnc(-c2ccccc2C)n1	0%	13µM*	i	3%	-1%	-9%
O=C(CSCc1nc2ccccc2[nH]1)N1CCN(c2ccc(F)cc2)CC1	0%	9%	i	-30%	-2%	-1%
COCCNc1ncnc2ccc(-c3ccc(N(C)C)cc3)cc12	-1%	-10%	i	?	-1%	-6%
O=C(CN1CCCN(S(=O)(=O)c2ccc(Br)cc2)CC1)Nc1ccc2cn[nH]c2c1	0%	-14%	i	13%	0%	2%
CCN(CC)[C@@H](C)CN1c2ccccc2Sc2ccccc21	1%[34.4 µM]	13µM*	i	1%[25.7 µM]	-6%[34.4 µM]	-5%[25.6 µM]
O=C(O)C(c1ccccc1)N1CCCC1 (centres undefined)	1%	0%	i	-5%	0%	-2%
CCn1c(SCc2ccc(C#N)cc2)nnc1-c1ccc(S(=O)(=O)N2CCCCC2)cc1	-3%	?	i	25µM*	-2%	-4%
COc1ccccc1NC(=O)Cn1cnc2c(cnn2-c2ccc(C)c(C)c2)c1=O	0%	-6%	i	-18%	-2%	7%
